# Data: a collection of fitness landscapes (doi:10.1126/science.1257360)
# In all, about 140,000 sequences were measured (“enrichment ratio after two sorts for PhoP signalling”: median about 0, highest 2% from about 11 on). Shown is part of a subset that was picked to be rich in the highest values.
# B1: PhoQ; a variant is named by its letters at X, in order, P23837 (parent)
# chain: MKKLLRLFFPLSLRVRFLLATAAVVLVLSLAYGMVALIGYSVSFDKTTFRLLRGESNLFYTLAKWENNKLHVELPENIDKQSPTMTLIYDENGQLLWAQRDVPWLMKMIQPDWLKSNGFHEIEADVNDTSLLLSGDHSIQQQLQEVREDDDDAEMTHSVAVNVYPATSRMPKLTIVVVDTIPVELKSSYMVWSWFIYVLSANLLLVIPLLWVAAWWSLRPIEALAKEVRELEEHNRELLNPATTRELTSLVRNLNRLLKSERERYDKYRTTLTDLTHSLKTPLXXLQXXLRSLRSEKMSVSDAEPVMLEQISRISQQIGYYLHRASMRGGTLLSRELHPVAPLLDNLTSALNKVYQRKGVNISLDISPEISFVGEQNDFVEVMGNVLDNACKYCLEFVEISARQTDEHLYIVVEDDGPGIPLSKREVIFDRGQRVDTLRPGQGVGLAVAREITEQYEGKIVAGESMLGGARMEVIFGRQHSAPKDE
# Variants of: B1
# Assay: enrichment ratio after two sorts for PhoP signalling (ratio (wild type AVST 3.29)); higher = more functional
# Settings: with PhoP (E. coli)
row,Variant,enrichment ratio
1,TSMI,23
2,KSMI,≤ 0.25
3,KSMV,≤ 0.25
4,FSMV,9.33
5,TSMV,19.3
6,TSMW,≤ 0.25
7,RCKQ,≤ 0.25
8,VMWK,≤ 0.25
9,AQIM,2.44
10,MGFS,2.82
11,MGFC,14.4
12,QRLC,≤ 0.25
13,MGFA,3.62
14,MLWC,≤ 0.25
15,MGDY,≤ 0.25
16,MGWC,32.1
17,MGLC,19.1
18,MGNS,≤ 0.25
19,IHNL,≤ 0.25
20,VPHV,≤ 0.25
21,QVMI,≤ 0.25
22,QDPG,≤ 0.25
23,LMRT,≤ 0.25
24,HNWM,≤ 0.25

row,Variant,enrichment ratio
1,KSAN,≤ 0.25
2,VLAN,≤ 0.25
3,KYAN,≤ 0.25
4,SRAN,≤ 0.25
5,SSAN,12.6
6,PLAN,≤ 0.25
7,NSAN,≤ 0.25
8,SIAN,22.8
9,SIWN,4.21
10,SLAN,13.8
11,SFAN,≤ 0.25
12,TLAN,12.5
13,AYNP,≤ 0.25
14,MNQS,≤ 0.25
15,QHYQ,≤ 0.25
16,SAQN,≤ 0.25
17,KQAN,≤ 0.25
18,SAAN,11.7
19,IPYG,≤ 0.25
20,MDSP,1.12
21,NDLM,≤ 0.25
22,YTWY,≤ 0.25
23,LTWY,2.54
24,MPWY,≤ 0.25

row,Variant,enrichment ratio
1,MTWY,21.6
2,YTWF,≤ 0.25
3,TTWY,14
4,MMWF,≤ 0.25
5,MTWI,10.2
6,MTWF,11.8
7,REII,≤ 0.25
8,QNIY,≤ 0.25
9,RKGF,≤ 0.25
10,RLAG,≤ 0.25
11,LLSD,≤ 0.25
12,KHVD,≤ 0.25
13,WVTG,≤ 0.25
14,WRYK,≤ 0.25
15,DWAR,≤ 0.25
16,DQSP,≤ 0.25
17,HHVS,≤ 0.25
18,HLFA,≤ 0.25
19,AIAG,12.5
20,TIFG,≤ 0.25
21,TIAG,21.3
22,WIAG,≤ 0.25
23,AKAG,≤ 0.25
24,KKAG,≤ 0.25

row,Variant,enrichment ratio
1,EQNT,≤ 0.25
2,MHNT,≤ 0.25
3,ITTY,≤ 0.25
4,YTQV,≤ 0.25
5,STQV,2.63
6,FVHV,12.9
7,TTIV,0.549
8,TTMV,28.9
9,TTHV,14.6
10,TTQV,16.2
11,YTHV,≤ 0.25
12,FSHV,≤ 0.25
13,NVHV,≤ 0.25
14,TTPV,≤ 0.25
15,FDHV,≤ 0.25
16,SKAG,≤ 0.25
17,TMDC,≤ 0.25
18,CSSV,0.253
19,LKSK,≤ 0.25
20,QYAS,≤ 0.25
21,DYQS,≤ 0.25
22,HVFV,≤ 0.25
23,VSIQ,≤ 0.25
24,RGHV,≤ 0.25

row,Variant,enrichment ratio
1,GGHV,≤ 0.25
2,TGHV,16.1
3,YHQM,≤ 0.25
4,DRRP,≤ 0.25
5,ARSC,≤ 0.25
6,ADSC,≤ 0.25
7,ANSK,≤ 0.25
8,AKSC,23.2
9,TKSC,5.09
10,ANSC,11.9
11,VIHS,≤ 0.25
12,QISE,≤ 0.25
13,IIPR,≤ 0.25
14,TIIG,≤ 0.25
15,QLWT,≤ 0.25
16,LCWT,≤ 0.25
17,QQWT,≤ 0.25
18,MPWT,≤ 0.25
19,QIWT,20.8
20,TSWT,13.4
21,QEWT,11.3
22,MEWT,34.7
23,MKWT,≤ 0.25
24,QRWT,≤ 0.25

row,Variant,enrichment ratio
1,TPWT,≤ 0.25
2,MMWT,≤ 0.25
3,LESG,≤ 0.25
4,KRHA,≤ 0.25
5,DVYV,≤ 0.25
6,SDAE,≤ 0.25
7,YELP,≤ 0.25
8,EIRK,≤ 0.25
9,ESAA,≤ 0.25
10,EVKR,≤ 0.25
11,KHRA,≤ 0.25
12,IFHG,≤ 0.25
13,MCIH,≤ 0.25
14,QGWT,36
15,MQWT,21.2
16,YTWT,≤ 0.25
17,DMWT,≤ 0.25
18,ITWT,≤ 0.25
19,KEWT,≤ 0.25
20,NEWT,32
21,VRWT,≤ 0.25
22,MRWT,≤ 0.25
23,TTWT,15
24,FFWT,≤ 0.25

row,Variant,enrichment ratio
1,FQWT,≤ 0.25
2,NKIQ,≤ 0.25
3,ENRF,≤ 0.25
4,PLPI,≤ 0.25
5,WSFP,≤ 0.25
6,YDQD,≤ 0.25
7,VCTS,≤ 0.25
8,WTPD,≤ 0.25
9,SKDW,≤ 0.25
10,EAPV,≤ 0.25
11,PSRQ,≤ 0.25
12,MGCC,≤ 0.25
13,VYFN,≤ 0.25
14,VGPY,≤ 0.25
15,LCTR,≤ 0.25
16,LRWT,≤ 0.25
17,LLWT,≤ 0.25
18,ADWT,≤ 0.25
19,TEWT,12.8
20,HPWT,≤ 0.25
21,SLWT,≤ 0.25
22,LEWT,12.5
23,TDWT,25.1
24,RLWT,≤ 0.25

row,Variant,enrichment ratio
1,SPWT,≤ 0.25
2,KSWT,≤ 0.25
3,SEWT,13.2
4,MNIK,≤ 0.25
5,LKPQ,≤ 0.25
6,MYHS,≤ 0.25
7,LAEQ,≤ 0.25
8,KQHW,≤ 0.25
9,LWPI,≤ 0.25
10,IYVA,≤ 0.25
11,RPSC,≤ 0.25
12,GEHV,≤ 0.25
13,YVEW,≤ 0.25
14,RVGM,≤ 0.25
15,VLSL,0.415
16,GDSL,≤ 0.25
17,SLSL,10.7
18,NGSL,≤ 0.25
19,TISL,19.4
20,GGSL,3.4
21,NISL,0.771
22,TGSL,16.8
23,WISL,≤ 0.25
24,GLSL,11.5

row,Variant,enrichment ratio
1,TLSL,15.8
2,GLSK,≤ 0.25
3,WCCL,≤ 0.25
4,HISH,≤ 0.25
5,VTMH,≤ 0.25
6,AIRA,≤ 0.25
7,TVSY,10.4
8,MVVG,≤ 0.25
9,YGHF,≤ 0.25
10,NASL,≤ 0.25
11,SPSL,≤ 0.25
12,NVSL,≤ 0.25
13,KASL,≤ 0.25
14,TASL,15.1
15,TVSL,14.4
16,SGSL,11.8
17,YWEI,≤ 0.25
18,PCWT,≤ 0.25
19,HICM,≤ 0.25
20,DTPM,≤ 0.25
21,NGCQ,≤ 0.25
22,RGCQ,≤ 0.25
23,GECQ,17
24,SPCQ,≤ 0.25

row,Variant,enrichment ratio
1,TGCQ,13.9
2,GECS,7.23
3,STCQ,15.3
4,FGCS,≤ 0.25
5,SQCQ,3.73
6,FGCI,7.38
7,FGCQ,13.2
8,GECI,7.86
9,WIRR,≤ 0.25
10,DKPL,≤ 0.25
11,LNCS,≤ 0.25
12,HHGV,≤ 0.25
13,NSRQ,≤ 0.25
14,LTKK,≤ 0.25
15,ARTW,≤ 0.25
16,SHKM,≤ 0.25
17,ACGT,4.5
18,HFGF,≤ 0.25
19,MLHA,≤ 0.25
20,TTCQ,18.9
21,YTCQ,1.7
22,GECV,16.3
23,GECL,5.03
24,DTCQ,≤ 0.25

row,Variant,enrichment ratio
1,ITCQ,≤ 0.25
2,GNCQ,12.1
3,GTCQ,13.4
4,MTCQ,≤ 0.25
5,GNHP,≤ 0.25
6,GICQ,10.3
7,GECA,1.47
8,MPVD,≤ 0.25
9,LRSS,≤ 0.25
10,QFGG,≤ 0.25
11,YYIN,≤ 0.25
12,IIQY,≤ 0.25
13,NRIW,≤ 0.25
14,HQPD,≤ 0.25
15,YMHI,≤ 0.25
16,FYKD,≤ 0.25
17,HRDN,≤ 0.25
18,QQHS,≤ 0.25
19,YSME,1.23
20,MDWD,≤ 0.25
21,FRMF,≤ 0.25
22,GGCQ,13.2
23,GHCQ,≤ 0.25
24,NICQ,≤ 0.25

row,Variant,enrichment ratio
1,LNMQ,≤ 0.25
2,NCQG,≤ 0.25
3,NALQ,≤ 0.25
4,IALI,9.02
5,NALL,5.99
6,YACN,≤ 0.25
7,TALQ,15.2
8,TALI,18.1
9,TADK,≤ 0.25
10,TACN,13
11,NWCN,≤ 0.25
12,KALQ,≤ 0.25
13,TALL,12
14,KALL,≤ 0.25
15,PICT,≤ 0.25
16,DTQQ,≤ 0.25
17,VDFR,≤ 0.25
18,SNNF,6.15
19,GFIP,≤ 0.25
20,GLMF,1.04
21,FESF,≤ 0.25
22,AAEK,≤ 0.25
23,QIFT,≤ 0.25
24,TALS,10.9

row,Variant,enrichment ratio
1,TAQN,≤ 0.25
2,TALA,13.8
3,TALT,9.61
4,TALC,20.9
5,EALN,≤ 0.25
6,IALC,1.46
7,TALN,18.9
8,KALC,≤ 0.25
9,MHGF,≤ 0.25
10,YMMK,≤ 0.25
11,QQSN,≤ 0.25
12,NNFF,≤ 0.25
13,VDVG,≤ 0.25
14,FFRS,≤ 0.25
15,FHDF,≤ 0.25
16,MQYS,6.75
17,QTFE,≤ 0.25
18,SEKM,≤ 0.25
